# Reference: PMC7862700, “An all-to-all approach to the identification of sequence-specific readers for epigenetic DNA modifications on cytosine”
# Legend:
# Assay in all cases: DAPPL (digital affinity profiling via proximity ligation, sequencing); 10 mM Tris-HCl pH 7.5, 50 mM NaCl, 1 mM DTT, 4% glycerol, room temperature, 30 min; GST-TFs on glutathione beads, 16-mer random dsDNA library, 0.1% formaldehyde crosslink after washing; high values mean tight binding
# Settings in all cases: protein: recombinant; tags: N-terminal GST; dsDNA, one strand shown
# ERF = target: T1, ERF (Homo sapiens, UniProt P50548 1-548)
# T1 sequence: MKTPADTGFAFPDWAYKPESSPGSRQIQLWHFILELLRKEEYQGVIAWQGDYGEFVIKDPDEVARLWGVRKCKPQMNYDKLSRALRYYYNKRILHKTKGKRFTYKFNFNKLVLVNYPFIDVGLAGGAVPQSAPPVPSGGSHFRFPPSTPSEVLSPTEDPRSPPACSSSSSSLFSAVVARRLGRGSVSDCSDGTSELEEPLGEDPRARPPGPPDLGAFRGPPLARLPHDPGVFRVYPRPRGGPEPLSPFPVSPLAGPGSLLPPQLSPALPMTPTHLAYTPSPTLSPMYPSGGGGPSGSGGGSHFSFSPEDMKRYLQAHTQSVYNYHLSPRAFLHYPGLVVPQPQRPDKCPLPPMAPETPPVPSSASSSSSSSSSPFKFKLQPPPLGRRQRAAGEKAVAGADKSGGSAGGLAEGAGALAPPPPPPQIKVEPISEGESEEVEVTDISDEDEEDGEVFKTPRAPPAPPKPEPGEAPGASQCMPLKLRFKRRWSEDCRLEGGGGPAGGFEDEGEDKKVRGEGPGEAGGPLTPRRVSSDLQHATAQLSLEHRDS
# Outline: (§1)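 After expression in yeast as GST fusions, human transcription factors were bound to glutathione beads, DNA-barcoded and mixed with a tag-only sample. The pools were incubated with 200 nmole of a 16-mer random double-stranded DNA library in Tris/NaCl/DTT/glycerol buffer (30 min, room temperature), washed and crosslinked with 0.1% formaldehyde. Proximity ligation with BsaI/T4 ligase ran for 1 h at 37 °C, before PCR amplification and sequencing on an Illumina NextSeq500. Binding signal is a hexamer's read frequency for a factor divided by its frequency for the tag-only sample.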
# ETV3L = target: T2, ETV3L (Homo sapiens, UniProt Q6ZN32 1-361)
# T2 sequence: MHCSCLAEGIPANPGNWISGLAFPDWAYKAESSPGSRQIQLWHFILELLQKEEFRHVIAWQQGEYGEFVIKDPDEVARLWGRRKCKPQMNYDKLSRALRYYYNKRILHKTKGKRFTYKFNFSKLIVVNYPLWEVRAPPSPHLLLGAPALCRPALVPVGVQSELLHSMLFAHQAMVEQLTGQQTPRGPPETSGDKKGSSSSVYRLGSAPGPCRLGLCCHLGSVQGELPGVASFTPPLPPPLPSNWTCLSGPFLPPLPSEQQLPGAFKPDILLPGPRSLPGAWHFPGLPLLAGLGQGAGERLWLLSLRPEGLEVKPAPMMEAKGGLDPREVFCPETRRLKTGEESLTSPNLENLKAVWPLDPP
# Outline: as §1
# ETS2 = target: T3, ETS2 (Homo sapiens, UniProt P15036 1-469)
# T3 sequence: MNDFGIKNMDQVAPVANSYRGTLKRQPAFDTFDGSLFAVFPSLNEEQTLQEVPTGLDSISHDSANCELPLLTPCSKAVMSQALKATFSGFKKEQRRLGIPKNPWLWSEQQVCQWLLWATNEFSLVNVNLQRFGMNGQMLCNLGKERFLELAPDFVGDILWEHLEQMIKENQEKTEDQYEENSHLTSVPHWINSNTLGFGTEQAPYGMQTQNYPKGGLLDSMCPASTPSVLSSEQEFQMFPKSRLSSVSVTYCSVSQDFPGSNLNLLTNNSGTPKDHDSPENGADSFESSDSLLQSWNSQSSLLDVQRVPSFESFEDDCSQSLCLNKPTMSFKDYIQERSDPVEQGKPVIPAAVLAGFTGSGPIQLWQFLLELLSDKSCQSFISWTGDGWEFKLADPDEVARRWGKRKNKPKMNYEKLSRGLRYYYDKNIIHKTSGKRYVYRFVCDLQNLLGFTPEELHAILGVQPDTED
# Outline: as §1
# SPDEF = target: T4, SPDEF (Homo sapiens, UniProt O95238 1-335)
# T4 sequence: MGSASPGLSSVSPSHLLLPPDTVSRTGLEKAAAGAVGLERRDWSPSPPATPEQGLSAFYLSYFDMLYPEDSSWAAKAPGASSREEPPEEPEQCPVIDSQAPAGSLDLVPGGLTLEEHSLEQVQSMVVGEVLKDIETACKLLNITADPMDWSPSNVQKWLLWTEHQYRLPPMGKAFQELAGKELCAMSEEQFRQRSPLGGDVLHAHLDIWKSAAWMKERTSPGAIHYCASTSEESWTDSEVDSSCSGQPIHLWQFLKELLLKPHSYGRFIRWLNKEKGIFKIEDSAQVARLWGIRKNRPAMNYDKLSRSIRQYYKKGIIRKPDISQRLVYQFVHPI
# Outline: as §1
# ETV7 = target: T5, ETV7 (Homo sapiens, UniProt Q9Y603 1-341)
# T5 sequence: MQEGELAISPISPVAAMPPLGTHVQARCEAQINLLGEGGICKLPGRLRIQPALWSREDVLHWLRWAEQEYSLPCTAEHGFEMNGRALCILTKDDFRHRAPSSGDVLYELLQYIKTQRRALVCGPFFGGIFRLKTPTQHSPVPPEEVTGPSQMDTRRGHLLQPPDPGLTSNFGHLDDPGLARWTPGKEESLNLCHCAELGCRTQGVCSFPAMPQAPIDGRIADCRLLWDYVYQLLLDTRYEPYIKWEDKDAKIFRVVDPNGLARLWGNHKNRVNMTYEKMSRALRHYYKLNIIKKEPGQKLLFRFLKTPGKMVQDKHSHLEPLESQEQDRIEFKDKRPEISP
# Outline: as §1
# ELF5 = target: T6, ELF5 (Homo sapiens, UniProt Q9UKW6-2 1-255)
# T6 sequence: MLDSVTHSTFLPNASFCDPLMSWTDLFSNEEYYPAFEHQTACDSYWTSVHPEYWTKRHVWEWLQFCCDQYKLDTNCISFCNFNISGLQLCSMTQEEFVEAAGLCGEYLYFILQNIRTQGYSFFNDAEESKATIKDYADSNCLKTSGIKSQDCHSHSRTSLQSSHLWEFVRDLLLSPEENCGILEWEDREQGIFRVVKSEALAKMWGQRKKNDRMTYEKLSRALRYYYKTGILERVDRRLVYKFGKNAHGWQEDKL
# Outline: as §1
# ETV3 = target: T7, ETV3 (Homo sapiens, UniProt P41162-2 1-143)
# T7 sequence: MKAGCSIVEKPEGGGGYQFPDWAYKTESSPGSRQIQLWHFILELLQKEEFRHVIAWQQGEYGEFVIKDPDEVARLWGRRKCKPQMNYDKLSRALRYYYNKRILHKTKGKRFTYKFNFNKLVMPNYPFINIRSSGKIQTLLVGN
# Outline: as §1
# ETV6 = ETV6 (Homo sapiens, UniProt P41212 1-452)
# ETV6, sequence (P41212 whole entry): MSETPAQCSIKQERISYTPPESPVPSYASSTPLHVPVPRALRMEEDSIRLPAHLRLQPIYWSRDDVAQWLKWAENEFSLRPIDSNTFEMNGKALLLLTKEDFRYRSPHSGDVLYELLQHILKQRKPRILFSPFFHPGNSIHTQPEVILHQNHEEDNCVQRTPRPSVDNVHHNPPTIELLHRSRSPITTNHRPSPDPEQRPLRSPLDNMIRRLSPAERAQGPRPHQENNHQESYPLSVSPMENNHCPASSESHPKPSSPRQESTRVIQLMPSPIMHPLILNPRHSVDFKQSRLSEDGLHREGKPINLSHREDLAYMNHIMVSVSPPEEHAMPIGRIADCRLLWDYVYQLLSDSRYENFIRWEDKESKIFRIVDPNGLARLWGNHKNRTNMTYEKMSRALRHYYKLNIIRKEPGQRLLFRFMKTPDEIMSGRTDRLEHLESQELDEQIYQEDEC
# Outline: as §1
Sequence,binding signal (ERF),binding signal (ETV3L),binding signal (ETS2),binding signal (SPDEF),binding signal (ETV7),binding signal (ELF5),binding signal (ETV3),binding signal (ETV6)
AATATC,"1.46 fold enrichment (6-mer frequency, TF over GST control)","1.48 fold enrichment (6-mer frequency, TF over GST control)","1.55 fold enrichment (6-mer frequency, TF over GST control)","1.78 fold enrichment (6-mer frequency, TF over GST control)","1.52 fold enrichment (6-mer frequency, TF over GST control)","1.82 fold enrichment (6-mer frequency, TF over GST control)","1.6 fold enrichment (6-mer frequency, TF over GST control)","1.57 fold enrichment (6-mer frequency, TF over GST control)"
TTCGGT,"1.18 fold enrichment (6-mer frequency, TF over GST control)","1.11 fold enrichment (6-mer frequency, TF over GST control)","1.16 fold enrichment (6-mer frequency, TF over GST control)","1.13 fold enrichment (6-mer frequency, TF over GST control)","1.15 fold enrichment (6-mer frequency, TF over GST control)","1.06 fold enrichment (6-mer frequency, TF over GST control)","1.07 fold enrichment (6-mer frequency, TF over GST control)","1.22 fold enrichment (6-mer frequency, TF over GST control)"
TTGAAT,"1.05 fold enrichment (6-mer frequency, TF over GST control)","1.01 fold enrichment (6-mer frequency, TF over GST control)","1.06 fold enrichment (6-mer frequency, TF over GST control)","1.17 fold enrichment (6-mer frequency, TF over GST control)","1.09 fold enrichment (6-mer frequency, TF over GST control)","1.09 fold enrichment (6-mer frequency, TF over GST control)","1.02 fold enrichment (6-mer frequency, TF over GST control)","1.03 fold enrichment (6-mer frequency, TF over GST control)"
TAAACG,"1.11 fold enrichment (6-mer frequency, TF over GST control)","1.07 fold enrichment (6-mer frequency, TF over GST control)","1.16 fold enrichment (6-mer frequency, TF over GST control)","1.11 fold enrichment (6-mer frequency, TF over GST control)","1.1 fold enrichment (6-mer frequency, TF over GST control)","1.1 fold enrichment (6-mer frequency, TF over GST control)","1.15 fold enrichment (6-mer frequency, TF over GST control)","1.14 fold enrichment (6-mer frequency, TF over GST control)"
TACCTC,"1.32 fold enrichment (6-mer frequency, TF over GST control)","1.43 fold enrichment (6-mer frequency, TF over GST control)","1.26 fold enrichment (6-mer frequency, TF over GST control)","1.23 fold enrichment (6-mer frequency, TF over GST control)","1.19 fold enrichment (6-mer frequency, TF over GST control)","1.29 fold enrichment (6-mer frequency, TF over GST control)","1.25 fold enrichment (6-mer frequency, TF over GST control)","1.11 fold enrichment (6-mer frequency, TF over GST control)"
TCAAAA,"1.12 fold enrichment (6-mer frequency, TF over GST control)","1.18 fold enrichment (6-mer frequency, TF over GST control)","1.15 fold enrichment (6-mer frequency, TF over GST control)","1.06 fold enrichment (6-mer frequency, TF over GST control)","1.22 fold enrichment (6-mer frequency, TF over GST control)","1.11 fold enrichment (6-mer frequency, TF over GST control)","1.15 fold enrichment (6-mer frequency, TF over GST control)","1.24 fold enrichment (6-mer frequency, TF over GST control)"
ACCGAT,"1.05 fold enrichment (6-mer frequency, TF over GST control)","1.11 fold enrichment (6-mer frequency, TF over GST control)","1.11 fold enrichment (6-mer frequency, TF over GST control)","1.05 fold enrichment (6-mer frequency, TF over GST control)","1.08 fold enrichment (6-mer frequency, TF over GST control)","1.04 fold enrichment (6-mer frequency, TF over GST control)","1.13 fold enrichment (6-mer frequency, TF over GST control)","1.08 fold enrichment (6-mer frequency, TF over GST control)"
ATCCCC,"1.43 fold enrichment (6-mer frequency, TF over GST control)","1.41 fold enrichment (6-mer frequency, TF over GST control)","1.29 fold enrichment (6-mer frequency, TF over GST control)","1.41 fold enrichment (6-mer frequency, TF over GST control)","1.3 fold enrichment (6-mer frequency, TF over GST control)","1.46 fold enrichment (6-mer frequency, TF over GST control)","1.35 fold enrichment (6-mer frequency, TF over GST control)","1.29 fold enrichment (6-mer frequency, TF over GST control)"
CACGCT,"1.35 fold enrichment (6-mer frequency, TF over GST control)","1.37 fold enrichment (6-mer frequency, TF over GST control)","1.31 fold enrichment (6-mer frequency, TF over GST control)","1.35 fold enrichment (6-mer frequency, TF over GST control)","1.36 fold enrichment (6-mer frequency, TF over GST control)","1.25 fold enrichment (6-mer frequency, TF over GST control)","1.37 fold enrichment (6-mer frequency, TF over GST control)","1.34 fold enrichment (6-mer frequency, TF over GST control)"
